For one sequence, binding signal results are on record in article PMC7862700, “An all-to-all approach to the identification of sequence-specific readers for epigenetic DNA modifications on cytosine”.

Holding throughout (assay): DAPPL (digital affinity profiling via proximity ligation, sequencing); 10 mM Tris-HCl pH 7.5, 50 mM NaCl, 1 mM DTT, 4% glycerol, room temperature, 30 min; GST-TFs on glutathione beads, 16-mer random dsDNA library, 0.1% formaldehyde crosslink after washing; high values mean tight binding
In one experiment the target is T1, FLI1 (Homo sapiens, UniProt Q01543 1-452).
T1 sequence: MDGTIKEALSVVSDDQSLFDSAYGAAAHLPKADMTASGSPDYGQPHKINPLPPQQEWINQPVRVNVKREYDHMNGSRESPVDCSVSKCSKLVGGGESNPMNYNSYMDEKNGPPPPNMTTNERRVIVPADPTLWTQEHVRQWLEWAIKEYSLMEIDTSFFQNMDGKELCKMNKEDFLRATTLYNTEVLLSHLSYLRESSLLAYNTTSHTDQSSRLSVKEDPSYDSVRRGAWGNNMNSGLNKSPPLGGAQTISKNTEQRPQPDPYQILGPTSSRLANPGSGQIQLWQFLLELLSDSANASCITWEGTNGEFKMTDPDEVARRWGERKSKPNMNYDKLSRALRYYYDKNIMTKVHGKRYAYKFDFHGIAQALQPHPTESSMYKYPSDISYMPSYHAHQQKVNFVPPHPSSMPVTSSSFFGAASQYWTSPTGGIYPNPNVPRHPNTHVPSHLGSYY
As to conditions: protein: recombinant; tags: N-terminal GST; dsDNA, one strand shown. A digest of the protocol: (§1)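 In yeast, human transcription factors were expressed with a GST fusion, then pulled down on glutathione beads and given DNA barcodes. Pooled with a tag-only sample, they were exposed to 200 nmole of a 16-mer random double-stranded DNA library (Tris/NaCl/DTT/glycerol buffer, room temperature, 30 min), washed, crosslinked with 0.1% formaldehyde, proximity-ligated using BsaI/T4 ligase for 1 h at 37 °C, PCR-amplified and read on an Illumina NextSeq500. Each hexamer's frequency of reads for a factor, divided by the matching frequency for the tag-only sample, gives the binding signal.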

In a further experiment the target is T2, ELK1 (Homo sapiens, UniProt P19419 1-428).
T2 sequence: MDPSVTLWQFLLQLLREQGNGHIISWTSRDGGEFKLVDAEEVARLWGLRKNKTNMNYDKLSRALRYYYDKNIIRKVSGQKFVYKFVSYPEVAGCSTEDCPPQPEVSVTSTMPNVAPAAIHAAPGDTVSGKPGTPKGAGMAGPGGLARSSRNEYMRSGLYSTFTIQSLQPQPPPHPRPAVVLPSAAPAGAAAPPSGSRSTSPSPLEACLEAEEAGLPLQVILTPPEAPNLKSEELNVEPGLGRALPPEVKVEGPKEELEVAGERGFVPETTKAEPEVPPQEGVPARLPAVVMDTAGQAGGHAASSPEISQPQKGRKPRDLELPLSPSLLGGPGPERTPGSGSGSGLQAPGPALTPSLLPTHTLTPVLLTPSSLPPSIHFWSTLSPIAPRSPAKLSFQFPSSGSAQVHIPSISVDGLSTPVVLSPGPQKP
The conditions noted are these: protein: recombinant; tags: N-terminal GST; dsDNA, one strand shown. A digest of the protocol:
as §1

For another experiment, the target named is T3, GABPA (Homo sapiens, UniProt Q06546 1-454).
T3 sequence: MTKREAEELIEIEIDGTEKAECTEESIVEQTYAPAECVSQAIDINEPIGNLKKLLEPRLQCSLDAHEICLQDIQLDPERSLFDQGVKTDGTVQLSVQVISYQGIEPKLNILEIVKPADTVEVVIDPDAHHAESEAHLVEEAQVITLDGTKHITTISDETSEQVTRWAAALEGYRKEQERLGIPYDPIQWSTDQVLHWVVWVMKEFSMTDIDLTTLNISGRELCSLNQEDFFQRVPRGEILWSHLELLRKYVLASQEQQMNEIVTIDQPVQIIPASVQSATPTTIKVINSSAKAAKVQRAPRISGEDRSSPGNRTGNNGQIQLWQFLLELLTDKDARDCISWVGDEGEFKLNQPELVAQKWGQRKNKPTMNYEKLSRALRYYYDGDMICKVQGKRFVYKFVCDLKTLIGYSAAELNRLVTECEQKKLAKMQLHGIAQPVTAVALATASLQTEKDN
The conditions noted are these: protein: recombinant; tags: N-terminal GST; dsDNA, one strand shown. The essentials: as §1

A further experiment deals with T4, ERG (Homo sapiens, UniProt P11308 1-479).
T4 sequence: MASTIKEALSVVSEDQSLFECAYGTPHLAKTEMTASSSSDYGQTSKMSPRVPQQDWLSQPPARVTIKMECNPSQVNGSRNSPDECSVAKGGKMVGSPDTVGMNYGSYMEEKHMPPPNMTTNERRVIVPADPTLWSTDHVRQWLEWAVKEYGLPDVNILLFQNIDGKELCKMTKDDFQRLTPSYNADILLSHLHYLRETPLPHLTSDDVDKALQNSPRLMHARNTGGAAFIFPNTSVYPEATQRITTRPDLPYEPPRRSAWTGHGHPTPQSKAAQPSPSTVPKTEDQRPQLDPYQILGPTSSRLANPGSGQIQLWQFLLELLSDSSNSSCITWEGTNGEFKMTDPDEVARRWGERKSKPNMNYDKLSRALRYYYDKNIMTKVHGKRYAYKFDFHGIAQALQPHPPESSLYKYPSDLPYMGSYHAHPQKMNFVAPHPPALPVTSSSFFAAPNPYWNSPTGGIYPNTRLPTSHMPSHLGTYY
The conditions noted are these: protein: recombinant; tags: N-terminal GST; dsDNA, one strand shown. A digest of the protocol:
as §1

Another experiment addresses ELF1 (Homo sapiens, UniProt P32519 1-619). The conditions noted are these: protein: recombinant; tags: N-terminal GST; dsDNA, one strand shown. The essentials: as §1
The target in a further experiment is T5, EHF (Homo sapiens, UniProt Q9NZC4 1-300).
T5 sequence: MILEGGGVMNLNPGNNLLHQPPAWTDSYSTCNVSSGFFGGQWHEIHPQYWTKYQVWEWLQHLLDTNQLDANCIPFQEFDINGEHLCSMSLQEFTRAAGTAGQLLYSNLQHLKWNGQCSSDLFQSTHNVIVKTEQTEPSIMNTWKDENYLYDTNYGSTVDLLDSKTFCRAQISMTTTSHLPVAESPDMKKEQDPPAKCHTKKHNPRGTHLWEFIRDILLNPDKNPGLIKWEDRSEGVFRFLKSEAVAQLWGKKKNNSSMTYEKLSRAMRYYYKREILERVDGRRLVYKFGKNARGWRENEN
The conditions noted are these: protein: recombinant; tags: N-terminal GST; dsDNA, one strand shown. The essentials: as §1

A further experiment deals with SPI1 (Homo sapiens, UniProt P17947 1-270). As to conditions: protein: recombinant; tags: N-terminal GST; dsDNA, one strand shown. The essentials:
as §1

Another experiment addresses SPIB (Homo sapiens, UniProt Q01892 1-262). As to conditions: protein: recombinant; tags: N-terminal GST; dsDNA, one strand shown. A digest of the protocol: as §1
Another experiment addresses T6, ELK3 (Homo sapiens, UniProt P41970 1-407).
T6 sequence: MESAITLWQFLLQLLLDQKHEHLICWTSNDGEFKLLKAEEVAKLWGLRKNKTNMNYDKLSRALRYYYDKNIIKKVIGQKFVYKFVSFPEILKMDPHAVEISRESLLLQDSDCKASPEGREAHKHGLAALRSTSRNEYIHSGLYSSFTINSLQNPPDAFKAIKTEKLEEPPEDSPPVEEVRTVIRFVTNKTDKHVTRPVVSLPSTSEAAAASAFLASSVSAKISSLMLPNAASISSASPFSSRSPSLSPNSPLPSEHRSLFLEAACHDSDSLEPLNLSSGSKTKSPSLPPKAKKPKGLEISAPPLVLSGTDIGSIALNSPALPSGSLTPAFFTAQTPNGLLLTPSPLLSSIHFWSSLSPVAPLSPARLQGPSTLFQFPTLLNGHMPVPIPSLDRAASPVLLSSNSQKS
The conditions noted are these: protein: recombinant; tags: N-terminal GST; dsDNA, one strand shown. A digest of the protocol:
as §1

The target of the next experiment is T7, FEV (Homo sapiens, UniProt Q99581 1-238).
T7 sequence: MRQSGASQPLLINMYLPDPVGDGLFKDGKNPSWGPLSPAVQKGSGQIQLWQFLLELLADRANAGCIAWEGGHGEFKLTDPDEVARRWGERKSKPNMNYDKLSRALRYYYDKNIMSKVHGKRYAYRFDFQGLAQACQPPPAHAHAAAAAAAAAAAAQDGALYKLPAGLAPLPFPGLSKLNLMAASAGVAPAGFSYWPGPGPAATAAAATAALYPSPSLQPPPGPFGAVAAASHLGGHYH
As to conditions: protein: recombinant; tags: N-terminal GST; dsDNA, one strand shown. The essentials: as §1

Another experiment deals with ETV5 (Homo sapiens, UniProt P41161 1-510). As to conditions: protein: recombinant; tags: N-terminal GST; dsDNA, one strand shown. A digest of the protocol:
as §1

A further experiment addresses HSF1 (Homo sapiens, UniProt Q00613 1-529). The conditions noted are these: protein: recombinant; tags: N-terminal GST; chain copies: 3; dsDNA, one strand shown. A digest of the protocol:
as §1

For a further experiment, the target named is T8, SPIC (Homo sapiens, UniProt Q8N5J4 1-248).
T8 sequence: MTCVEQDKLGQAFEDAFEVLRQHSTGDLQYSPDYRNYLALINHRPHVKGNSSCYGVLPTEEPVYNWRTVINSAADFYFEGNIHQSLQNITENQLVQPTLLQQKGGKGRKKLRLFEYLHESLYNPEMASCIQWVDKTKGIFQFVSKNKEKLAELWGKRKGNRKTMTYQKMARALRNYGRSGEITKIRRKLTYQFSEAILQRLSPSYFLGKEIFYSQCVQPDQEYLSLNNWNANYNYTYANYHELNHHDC
The conditions noted are these: protein: recombinant; tags: N-terminal GST; dsDNA, one strand shown. A digest of the protocol: as §1

The target in another experiment is ELF4 (Homo sapiens, UniProt Q99607 1-663). As to conditions: protein: recombinant; tags: N-terminal GST; dsDNA, one strand shown. The essentials: as §1
A further experiment deals with T9, ELK4 (Homo sapiens, UniProt P28324-2 1-405).
T9 sequence: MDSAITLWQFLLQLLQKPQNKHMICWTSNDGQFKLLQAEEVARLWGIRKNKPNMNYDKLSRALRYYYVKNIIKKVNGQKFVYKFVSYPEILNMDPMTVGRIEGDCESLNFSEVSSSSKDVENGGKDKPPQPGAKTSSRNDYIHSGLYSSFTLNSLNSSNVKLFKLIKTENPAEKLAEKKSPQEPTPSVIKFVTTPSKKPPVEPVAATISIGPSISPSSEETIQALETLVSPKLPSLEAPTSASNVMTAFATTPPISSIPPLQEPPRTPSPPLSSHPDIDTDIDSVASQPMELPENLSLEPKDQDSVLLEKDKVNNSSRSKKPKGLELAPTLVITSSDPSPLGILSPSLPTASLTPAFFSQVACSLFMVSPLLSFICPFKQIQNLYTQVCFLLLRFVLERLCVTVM
The conditions noted are these: protein: recombinant; tags: N-terminal GST; dsDNA, one strand shown. The essentials:
as §1

For a further experiment, the target named is T10, ETV2 (Homo sapiens, UniProt O00321 1-342).
T10 sequence: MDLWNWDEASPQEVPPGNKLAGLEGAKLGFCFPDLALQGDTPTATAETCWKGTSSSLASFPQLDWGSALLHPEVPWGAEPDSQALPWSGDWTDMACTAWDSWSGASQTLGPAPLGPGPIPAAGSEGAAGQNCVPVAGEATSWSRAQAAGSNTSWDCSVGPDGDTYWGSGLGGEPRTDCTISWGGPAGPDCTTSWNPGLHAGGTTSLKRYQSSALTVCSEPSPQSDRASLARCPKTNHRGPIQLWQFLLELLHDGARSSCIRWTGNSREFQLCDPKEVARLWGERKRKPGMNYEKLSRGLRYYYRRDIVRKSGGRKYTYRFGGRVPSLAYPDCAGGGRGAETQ
The conditions noted are these: protein: recombinant; tags: N-terminal GST; dsDNA, one strand shown. A digest of the protocol:
as §1

The next experiment has as its target T11, ELF3 (Homo sapiens, UniProt P78545 1-371).
T11 sequence: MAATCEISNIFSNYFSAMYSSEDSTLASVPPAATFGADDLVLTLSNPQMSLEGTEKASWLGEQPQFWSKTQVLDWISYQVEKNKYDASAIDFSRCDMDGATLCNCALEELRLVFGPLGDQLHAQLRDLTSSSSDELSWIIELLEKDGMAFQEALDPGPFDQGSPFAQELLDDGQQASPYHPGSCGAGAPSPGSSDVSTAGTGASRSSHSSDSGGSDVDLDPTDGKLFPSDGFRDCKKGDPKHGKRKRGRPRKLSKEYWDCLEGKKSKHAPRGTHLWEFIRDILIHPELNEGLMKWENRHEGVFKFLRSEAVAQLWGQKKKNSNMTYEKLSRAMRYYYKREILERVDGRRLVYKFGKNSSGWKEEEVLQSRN
As to conditions: protein: recombinant; tags: N-terminal GST; dsDNA, one strand shown. A digest of the protocol:
as §1

The next experiment has as its target CRX (Homo sapiens, UniProt O43186 1-299). As to conditions: protein: recombinant; tags: N-terminal GST; dsDNA, one strand shown. A digest of the protocol: as §1
In the next experiment the target is ETV1 (Homo sapiens, UniProt P50549 1-477). The conditions noted are these: protein: recombinant; tags: N-terminal GST; dsDNA, one strand shown. The essentials:
as §1

HSF1, sequence (Q00613 whole entry): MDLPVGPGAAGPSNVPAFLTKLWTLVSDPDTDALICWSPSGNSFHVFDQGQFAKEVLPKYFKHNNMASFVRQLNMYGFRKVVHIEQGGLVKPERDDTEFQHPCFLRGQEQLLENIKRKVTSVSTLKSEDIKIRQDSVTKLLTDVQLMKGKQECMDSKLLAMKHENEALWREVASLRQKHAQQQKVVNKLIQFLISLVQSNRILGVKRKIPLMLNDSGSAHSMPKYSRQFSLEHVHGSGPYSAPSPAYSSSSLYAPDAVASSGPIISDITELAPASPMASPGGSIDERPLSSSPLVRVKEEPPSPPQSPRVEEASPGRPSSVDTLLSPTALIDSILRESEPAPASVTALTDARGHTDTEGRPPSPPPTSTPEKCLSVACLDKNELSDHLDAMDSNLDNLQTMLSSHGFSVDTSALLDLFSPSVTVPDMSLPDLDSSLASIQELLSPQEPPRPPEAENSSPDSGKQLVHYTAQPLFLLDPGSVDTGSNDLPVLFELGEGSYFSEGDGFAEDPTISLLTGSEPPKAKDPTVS
ETV1, sequence (P50549 whole entry): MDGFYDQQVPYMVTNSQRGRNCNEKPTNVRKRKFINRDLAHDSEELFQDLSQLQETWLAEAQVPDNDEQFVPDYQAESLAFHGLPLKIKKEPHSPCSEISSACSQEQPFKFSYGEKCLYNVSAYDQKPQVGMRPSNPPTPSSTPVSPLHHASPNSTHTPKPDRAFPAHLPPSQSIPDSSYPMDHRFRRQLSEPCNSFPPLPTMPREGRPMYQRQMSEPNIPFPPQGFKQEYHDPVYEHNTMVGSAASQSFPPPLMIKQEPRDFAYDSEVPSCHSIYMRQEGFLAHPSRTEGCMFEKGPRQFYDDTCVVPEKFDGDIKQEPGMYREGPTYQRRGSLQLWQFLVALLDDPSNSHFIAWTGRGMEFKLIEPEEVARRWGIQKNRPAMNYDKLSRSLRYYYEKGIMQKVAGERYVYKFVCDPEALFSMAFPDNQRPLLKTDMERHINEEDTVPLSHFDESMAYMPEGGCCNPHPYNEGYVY
ELF4, sequence (Q99607 whole entry): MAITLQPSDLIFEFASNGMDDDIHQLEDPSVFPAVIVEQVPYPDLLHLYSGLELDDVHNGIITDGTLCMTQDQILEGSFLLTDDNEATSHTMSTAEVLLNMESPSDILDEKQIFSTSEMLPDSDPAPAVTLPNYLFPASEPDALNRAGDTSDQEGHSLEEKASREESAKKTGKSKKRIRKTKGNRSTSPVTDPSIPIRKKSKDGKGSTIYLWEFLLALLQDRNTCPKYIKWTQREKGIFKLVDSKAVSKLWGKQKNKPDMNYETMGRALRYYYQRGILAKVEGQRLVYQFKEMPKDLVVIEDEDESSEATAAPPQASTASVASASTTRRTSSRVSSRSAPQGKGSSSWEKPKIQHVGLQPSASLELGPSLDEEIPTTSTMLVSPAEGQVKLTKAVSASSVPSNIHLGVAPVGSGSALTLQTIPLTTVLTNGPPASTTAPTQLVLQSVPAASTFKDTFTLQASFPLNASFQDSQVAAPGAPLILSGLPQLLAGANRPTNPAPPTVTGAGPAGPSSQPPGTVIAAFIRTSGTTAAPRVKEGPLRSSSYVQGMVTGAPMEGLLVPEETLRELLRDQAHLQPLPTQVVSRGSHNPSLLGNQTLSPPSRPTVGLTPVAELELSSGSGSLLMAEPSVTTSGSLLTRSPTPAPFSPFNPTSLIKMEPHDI
ETV5, sequence (P41161 whole entry): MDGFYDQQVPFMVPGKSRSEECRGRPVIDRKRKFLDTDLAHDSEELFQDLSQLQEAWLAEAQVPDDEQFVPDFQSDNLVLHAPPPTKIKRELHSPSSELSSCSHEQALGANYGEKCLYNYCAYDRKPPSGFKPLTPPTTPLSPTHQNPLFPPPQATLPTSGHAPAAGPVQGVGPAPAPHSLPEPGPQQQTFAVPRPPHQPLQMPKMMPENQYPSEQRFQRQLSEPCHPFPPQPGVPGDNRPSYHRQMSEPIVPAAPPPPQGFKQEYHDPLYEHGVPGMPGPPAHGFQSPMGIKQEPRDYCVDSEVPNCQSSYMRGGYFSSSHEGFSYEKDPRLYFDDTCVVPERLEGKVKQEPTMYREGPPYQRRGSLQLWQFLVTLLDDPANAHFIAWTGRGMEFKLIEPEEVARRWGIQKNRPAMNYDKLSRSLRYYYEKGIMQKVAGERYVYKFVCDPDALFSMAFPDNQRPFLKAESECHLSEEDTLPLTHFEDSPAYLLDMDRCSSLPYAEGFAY
ELF1, sequence (P32519 whole entry): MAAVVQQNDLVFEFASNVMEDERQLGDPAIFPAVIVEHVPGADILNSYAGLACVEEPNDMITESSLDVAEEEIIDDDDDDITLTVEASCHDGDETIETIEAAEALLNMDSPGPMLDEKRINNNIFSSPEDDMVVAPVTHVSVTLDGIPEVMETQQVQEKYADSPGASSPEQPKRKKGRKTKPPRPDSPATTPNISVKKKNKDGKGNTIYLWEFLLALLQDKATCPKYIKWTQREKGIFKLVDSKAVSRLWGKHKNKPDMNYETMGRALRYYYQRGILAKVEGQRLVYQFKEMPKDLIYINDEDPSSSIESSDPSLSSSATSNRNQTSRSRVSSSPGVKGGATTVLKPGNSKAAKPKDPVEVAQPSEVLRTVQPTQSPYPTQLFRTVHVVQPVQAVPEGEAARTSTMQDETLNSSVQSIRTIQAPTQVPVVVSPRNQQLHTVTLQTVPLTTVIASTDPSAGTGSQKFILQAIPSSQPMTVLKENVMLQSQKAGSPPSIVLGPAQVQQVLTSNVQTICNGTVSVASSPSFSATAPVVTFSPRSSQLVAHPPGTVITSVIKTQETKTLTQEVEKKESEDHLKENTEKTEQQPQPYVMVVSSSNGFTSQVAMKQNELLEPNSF
SPIB, sequence (Q01892 whole entry): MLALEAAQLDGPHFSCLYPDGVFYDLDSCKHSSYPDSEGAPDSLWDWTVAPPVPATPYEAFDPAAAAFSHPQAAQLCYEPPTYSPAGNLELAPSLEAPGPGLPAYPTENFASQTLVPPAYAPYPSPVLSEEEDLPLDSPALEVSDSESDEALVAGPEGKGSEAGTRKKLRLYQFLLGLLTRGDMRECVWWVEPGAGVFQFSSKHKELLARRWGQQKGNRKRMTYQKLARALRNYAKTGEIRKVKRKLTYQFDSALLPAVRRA
CRX, sequence (O43186 whole entry): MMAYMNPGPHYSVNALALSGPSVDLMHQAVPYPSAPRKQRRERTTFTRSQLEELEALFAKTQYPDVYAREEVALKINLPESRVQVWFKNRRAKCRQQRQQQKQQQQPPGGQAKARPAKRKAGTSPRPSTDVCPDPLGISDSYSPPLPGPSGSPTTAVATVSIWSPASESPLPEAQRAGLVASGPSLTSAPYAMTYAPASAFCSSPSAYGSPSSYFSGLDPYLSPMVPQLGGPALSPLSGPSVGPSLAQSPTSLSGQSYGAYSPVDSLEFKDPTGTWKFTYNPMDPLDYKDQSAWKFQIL

Regarding GCTCAG, the binding signal is 1.16 fold enrichment (6-mer frequency, TF over GST control) with FLI1; 1.17 fold enrichment (6-mer frequency, TF over GST control) with ELK1; 1.24 fold enrichment (6-mer frequency, TF over GST control) in the experiment with GABPA; 1.18 fold enrichment (6-mer frequency, TF over GST control) with ERG; 1.21 fold enrichment (6-mer frequency, TF over GST control) in the experiment with ELF1; 1.11 fold enrichment (6-mer frequency, TF over GST control) with EHF. Also, the binding signal is 1.07 fold enrichment (6-mer frequency, TF over GST control) with SPI1; 1.12 fold enrichment (6-mer frequency, TF over GST control) in the experiment with SPIB; 1.11 fold enrichment (6-mer frequency, TF over GST control) with ELK3; 1.11 fold enrichment (6-mer frequency, TF over GST control) in the experiment with FEV; 1.17 fold enrichment (6-mer frequency, TF over GST control) in the experiment with ETV5; 1.13 fold enrichment (6-mer frequency, TF over GST control) with HSF1. Moreover, the binding signal was 1.23 fold enrichment (6-mer frequency, TF over GST control) in the experiment with SPIC; 1.19 fold enrichment (6-mer frequency, TF over GST control) with ELF4; 1.22 fold enrichment (6-mer frequency, TF over GST control) with ELK4; 1.18 fold enrichment (6-mer frequency, TF over GST control) with ETV2; 1.03 fold enrichment (6-mer frequency, TF over GST control) with ELF3; 1.41 fold enrichment (6-mer frequency, TF over GST control) in the experiment with CRX. The binding signal in the experiment with ETV1 is 1.13 fold enrichment (6-mer frequency, TF over GST control).
